Bioassay records from PubChem BioAssay.
Rows were chosen to be rich in hits. Some 4.5% of all compounds tested hit in one or more screens of this group.
DAX1 inh-1 = inhibitors of human orphan nuclear receptor DAX1 (NR0B1); P51843; HEK293 Gal4-DAX1 luciferase reporter, luminescence; inhibition, % at 6.75 µM; 340,000 tested, 0.99% active; AID 504766;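 active = inhibition above the mean over all tested compounds plus 3 SD, cut at about 4.2% in these data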;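 note: inhibition shows as a rise in luminescence from relieved DAX1 repression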
Target sequence (P51843 207-470 limits assumed): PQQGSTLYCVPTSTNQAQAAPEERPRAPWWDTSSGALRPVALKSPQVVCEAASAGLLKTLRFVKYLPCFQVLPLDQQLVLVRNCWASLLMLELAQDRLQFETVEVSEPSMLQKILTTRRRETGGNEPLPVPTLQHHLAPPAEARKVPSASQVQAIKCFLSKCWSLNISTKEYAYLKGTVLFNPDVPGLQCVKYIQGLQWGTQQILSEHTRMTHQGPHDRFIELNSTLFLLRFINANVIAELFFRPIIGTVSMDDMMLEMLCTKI
ssDAF12 agonist = activators of S. stercoralis DAF-12 nuclear receptor | HEK293 ssDAF-12/GRIP1 lit1-tk-luc reporter, luminescence; % of 3 µM dafachronic acid response | activation, % at 6.8 µM | 370,000 tested, 1% active | AID 652126;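 active = activation above the mean over all tested compounds plus 3 SD, cut at about 0.9% in these data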
FXN GAA850 act = frataxin GAA850 promoter activation. AID 540364. HEK293 lucGAA850 FXN promoter luciferase reporter, 24 h; percent of 10 µM SAHA response. activation, % at 6 µM. 360,000 tested, 0.56% active;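 active = activation above the average of all compounds screened plus 3 SD, cutoff fixed separately per campaign, cut at about 7.5% in these data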
hgDAF-12 ag = activates the H. glycines DAF-12 receptor ligand-binding domain | activation, % at 6.8 µM | 370,000 tested, 1.8% active | HEK293 GAL4-hgDAF12 UAS-luciferase reporter, agonist luminescence; normalized to butyrate control;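 active = activation above a cutoff set at the mean of all screened compounds plus 3 SD, cut at about 10% in these data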
DAX1 inh-2 = DAX1 (NR0B1) inhibition, primary screen; 370,000 tested, 1.1% active; inhibition, % at 6.8 µM; AID 652010; HEK293T StAR-luciferase reporter, SF-1/DAX-1 repression relief;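 active = inhibition above the mean over all tested compounds plus 3 SD, cut at about 3.6% in these data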;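 note: higher inhibition means more luminescence from relief of DAX-1 repression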
hcDAF12 agonist = activators of H. contortus DAF-12 nuclear receptor. activation, % at 6.8 µM. 370,000 tested, 1.4% active. HEK293 hcDAF-12 lit1-tk-luc reporter, luminescence; 0% DMSO, 100% Δ7-dafachronic acid;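 active = activation above the mean of all tested compounds plus 3 SD, cut at about 5.5% in these data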
DAX1 inh confirm = confirmation of human DAX1 (NR0B1) inhibitors. HEK293T StAR-promoter luciferase reporter, SF-1/DAX-1 repression. inhibition, % at 6.8 µM. shares compounds with DAX1 inh-2. 2,400 tested, 87% active;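 active = inhibition above the average of every tested compound plus 3 SD, cut at about 3.8% in these data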;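 note: active compounds raise luminescence by relieving repression of the StAR reporter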
SF1 AF2mut Luc = counter-screen for DAX1 inhibitors: nonselective inhibitors with SF-1 AF2 mutant | shares compounds with DAX1 inh-2 | HEK293 StAR-luciferase, luminescence | inhibition, % at 6.8 µM | 2,400 tested, 78% active | AID 652136;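 active = inhibition above the mean of all tested compounds plus 3 SD, cut at about 3% in these data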
LXRb hcDAF ctr = LXR-beta agonism as hcDAF-12 counter-screen; 3,400 tested, under 10 active; HEK293 Gal4-LXR tk-luc reporter, luminescence, 24 h; normalized: DMSO 0%, positive control 100%; AID 743027; shares compounds with hcDAF12 agonist; activation, % at 6.8 µM;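 active = mean percent activation of the reporter above a cutoff set as the average over tested compounds plus their standard deviation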
Target sequence (P55055 whole entry, looked up, the tested form may be a part): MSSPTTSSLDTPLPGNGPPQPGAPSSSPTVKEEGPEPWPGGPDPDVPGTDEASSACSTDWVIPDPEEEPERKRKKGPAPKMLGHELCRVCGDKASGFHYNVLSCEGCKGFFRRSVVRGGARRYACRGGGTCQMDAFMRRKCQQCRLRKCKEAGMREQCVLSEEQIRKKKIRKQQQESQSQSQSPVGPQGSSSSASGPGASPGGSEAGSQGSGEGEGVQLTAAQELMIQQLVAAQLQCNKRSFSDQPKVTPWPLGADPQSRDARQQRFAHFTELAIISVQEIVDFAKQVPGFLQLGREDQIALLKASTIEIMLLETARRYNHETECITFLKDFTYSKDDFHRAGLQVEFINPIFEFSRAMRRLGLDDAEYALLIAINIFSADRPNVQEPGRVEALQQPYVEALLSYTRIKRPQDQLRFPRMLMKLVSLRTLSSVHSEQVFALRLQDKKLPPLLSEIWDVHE
hcDAF12 ag = hcDAF-12 agonism, confirmation assay | shares compounds with hcDAF12 agonist | HEK293 hcDAF-12 lit1-tk-luc reporter, luminescence; % of Δ7-dafachronic acid response | activation, % at 6.8 µM | 3,400 tested, 61% active | AID 743032;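 active = mean activation across triplicate tests above the threshold derived from the earlier primary screen, cut at about 5.5% in these data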
hgDAF12 conf = confirmation of H. glycines DAF-12 agonists. 3,300 tested, 80% active. activation, % at 6.8 µM. AID 743050. HEK293 GAL4-hgDAF12 luciferase reporter, agonist mode; percent of butyrate response. shares compounds with hgDAF-12 ag;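 active = mean activation over triplicate wells above the hit cutoff derived from the earlier primary screen, cut at about 11% in these data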
LXR ag 2 = counter-screen for DAF-12 agonists: agonists of human LXR-beta | shares compounds with hgDAF-12 ag | HEK293 Gal4-LXR luciferase reporter, 24 h | activation, % at 6.8 µM | 3,300 tested, under 10 active | AID 743051;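 active = mean activation of the triplicate above a set limit carried over from the primary screen, none filed active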
Hits are given with their value; - = inactive; . = not tested or not shown.

SMILES	DAX1 inh-1	ssDAF12 agonist	FXN GAA850 act	hgDAF-12 ag	DAX1 inh-2	hcDAF12 agonist	DAX1 inh confirm	SF1 AF2mut Luc	LXRb hcDAF ctr	hcDAF12 ag	hgDAF12 conf	LXR ag 2
Cc1cc(C)cc(C(=O)OCCN(C)C2CN(Cc3cn(Cc4cccc(F)c4)nn3)S(=O)(=O)C2)c1 (configuration not stated)	.	-	.	-	-	-	.	.	.	.	.	.
COCCOC(=O)c1nccnc1C(=O)Nc1ccc(S(=O)(=O)N2CCOCC2)cc1	.	-	-	-	-	-	.	.	.	.	.	.
COCC(=O)N(c1ccc(C(C)(C)C)cc1)C(C(=O)NC(C)(C)C)c1cccnc1 (configuration not stated)	.	-	.	-	.	-	.	.	.	.	.	.
Cc1cc(N)n2nc(-c3ccccc3)cc2n1	-	1.7	-	20	5.8	12	16	8.2	-	6.9	19	-
CCCC(=O)Nc1nc(-c2ccc3c(c2)OCCO3)cs1	-	-	-	14	5.6	-	6.5	4.8	.	.	11	-
COC(=O)C1=C(C)N(Cc2cccc(C(F)(F)F)c2)C(=NCC2CC2)NC1c1cccc(C(F)(F)F)c1 (configuration not stated)	.	-	.	-	-	-	.	.	.	.	.	.
COc1cc(C(=O)Nc2nnc(SCC(=O)NCC3CCCO3)s2)cc(OC)c1OC (configuration not stated)	-	-	-	-	-	-	.	.	.	.	.	.
CN(C)C=Nc1nc2c(Br)ccc(Br)c2cc1C(=O)NCC(C)(C)C	.	-	.	-	-	-	.	.	.	.	.	.
Cc1ccc(C(=O)/C=C/C(=O)c2ccc(C)cc2)cc1	-	-	-	-	-	-	.	.	.	.	.	.
O=[N+]([O-])c1ccc(COc2ccc(CN3CCOCC3)cc2)cc1	-	-	-	18	7.7	-	4.2	-	.	.	-	-
COc1ccc(C(=O)Nc2ccc3c(c2)OCCO3)c(OC)c1	-	-	-	22	9.4	5.7	13	9.1	.	.	17	-
NNc1nc(-c2ccccc2Cl)nc2ccccc12	-	-	-	-	-	-	.	.	.	.	.	.
Cc1nn(-c2ccccc2)c(C)c1/C=N/Nc1nc2ccccc2[nH]1	-	1.8	-	22	6.4	9.1	17	8.5	-	8.9	17	-
CN(CC(=O)Nc1cccc(F)c1)C(=O)CCN1C(=O)C2CC=CCC2C1=O (configuration not stated)	-	-	-	-	-	-	.	.	.	.	.	.
O=C(C(=O)N1CCC(CNS(=O)(=O)c2ccc(C(F)(F)F)cc2)CC1)c1cc2ccccc2o1	.	-	.	-	-	-	.	.	.	.	.	.
CCCCCn1nnnc1C1(C)Cn2nccc2C(=O)N1Cc1ccco1 (configuration not stated)	.	-	.	-	-	-	.	.	.	.	.	.
CN(C)c1ccc(N=Nc2ccc3ncccc3c2)cc1	5.8	1.5	-	20.5	9.3	6.0	22.3	7.3	.	.	21.2	-
CC(=C1N=C(c2ccccc2)OC1=O)c1cccs1	.	-	.	-	-	-	.	.	.	.	.	.
Cc1ccsc1C(=O)Nc1ccc2c(c1)OCCO2	-	-	-	21	4.6	-	14	7.7	.	.	15	-
CCC(C)(C)c1ccc2c(c1)C(=O)c1ccccc1C2=O	-	-	-	-	-	-	.	.	.	.	.	.
CCOc1ccc(OCCSc2nnnn2-c2ccccc2)cc1	-	-	-	-	-	-	.	.	.	.	.	.
CC(=O)Nc1ccc(C(=O)COC(=O)C2CC2C)c(F)c1 (configuration not stated)	-	1.0	-	18	11	-	10	4.6	.	.	-	-
O=C1N(CCCO)CCC12CCCCC2	.	-	.	-	-	-	.	.	.	.	.	.
O=C(C1CCCN1S(=O)(=O)c1cccc([N+](=O)[O-])c1)N1CCN(c2ccccc2)CC1 (configuration not stated)	.	-	.	-	-	-	.	.	.	.	.	.
O=C(Nc1nc(-c2nc3ccccc3s2)cs1)C1CC1	-	-	-	23	8.8	-	13	6.4	.	.	15	-
SMILES	DAX1 inh-1	ssDAF12 agonist	FXN GAA850 act	hgDAF-12 ag	DAX1 inh-2	hcDAF12 agonist	DAX1 inh confirm	SF1 AF2mut Luc	LXRb hcDAF ctr	hcDAF12 ag	hgDAF12 conf	LXR ag 2
CC(=O)CC[C@H]1CC[C@]2(CCCN(C(=O)c3ccccc3)C2)O1	.	-	.	-	-	-	.	.	.	.	.	.
CC(/C=N/Nc1nc2ccccc2[nH]1)=C\c1ccccc1	-	1.5	-	21	6.9	8.8	18	7.0	-	6.6	23	-
O=C(/C=C/c1cccc(F)c1)N1CCc2ccccc21	-	2.2	-	24	5.6	14	15	8.4	-	13	22	-
COc1ccc(C(=O)NC(=O)NC2(C(Cl)(Cl)Cl)OCCO2)cc1	-	1.0	-	25	12	9.7	16	6.0	-	9.1	20	-
CCCCCCN1C=CC(=C2C(=O)c3ccccc3C2=O)C=C1	-	1.1	-	14	9.4	8.6	-	-	-	6.1	-	-
COc1ccc(C(=O)Nc2ccc3c(c2)OCCO3)cc1	-	1.4	-	15	4.7	5.8	14	5.2	.	.	15	-
O=C(Nc1cccc2nsnc12)c1ccc2c(c1)OCO2	-	-	-	-	-	-	.	.	.	.	.	.
COC(=O)Cc1ccc2sc(-c3ccccc3)nc2c1	-	1.0	-	21	5.9	13	13	8.6	-	11	17	-
Cc1c(C(=O)NC2CCOC2)oc2c(F)cccc12 (configuration not stated)	-	-	-	14	5.7	-	6.4	3.3	.	.	13	-
C(=N\Nc1nc2ccccc2s1)/c1ccc2c(c1)OCO2	-	4.5	-	17	8.2	17	19	12	-	9.6	24	-
Cc1nnc(NC(=O)c2oc3ccccc3c2C)s1	-	1.4	-	15.2	8.9	10.6	10.0	9.5	-	12.0	10.5	-
Clc1ccccc1Nc1nc2ccccc2o1	-	1.2	-	13	9.3	11	14	9.0	-	10	23	-
CCc1cccc2c(C(=O)CN3C(=O)NC(C)(c4cccc5ccccc45)C3=O)c[nH]c12 (configuration not stated)	-	-	-	-	-	-	.	.	.	.	.	.
